Read-out in assay [1]: TIMP metallopeptidase inhibitor 2 (TIMP2), TIMP2 (gene 7077)
Briefly: BSK_KF3CT_TIMP2: BioMAP Diversity Plus: KF3CT Assay for TIMP metallopeptidase inhibitor 2 (TIMP2) Biomarker Activity (AID 2283071). The conditions noted are these: primary human keratinocytes with fibroblasts; actives raise or lower the signal. The method in brief: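 Chemicals were dosed onto human skin primary co-cultures of keratinocytes and foreskin fibroblasts, and TIMP-2 was measured by ELISA after 24 hours. Activity in either direction was fitted relative to DMSO.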

Read-out in assay [2]: C-C motif chemokine 2 (Homo sapiens) (UniProt P13500)
Nature of the assay: BSK_KF3CT_MCP1: BioMAP Diversity Plus: KF3CT Assay for Monocyte Chemoattractant Protein 1 (MCP1/CCL2) Biomarker Activity (AID 2283073). As to conditions: primary human keratinocytes with fibroblasts; actives raise or lower the signal. The method in brief:
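ELISA read-out of MCP-1, 24 h post-dose, in primary human skin keratinocytes co-cultured with fibroblasts. Parallel SRB staining monitors cytotoxicity; changes fitted both directions relative to DMSO.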

Read-out in assay [3]: Matrix Metallopeptidase 9 (MMP9), MMP9 (gene 4318)
Briefly: BSK_KF3CT_MMP9: BioMAP Diversity Plus: KF3CT Assay for Matrix Metallopeptidase 9 (MMP9) Biomarker Activity (AID 2283074).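 For AC50: MMP9 protein level quantified by ELISA in the co-culture.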 As to conditions: primary human keratinocytes with fibroblasts; actives raise or lower the signal. A digest of the protocol: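 ELISA read-out of MMP-9 at 24 h post-dosing in a co-culture of human skin keratinocytes and foreskin fibroblasts. Gain or loss of signal was fitted in both directions against DMSO.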

Read-out in assay [4]: urokinase plasminogen activator (uPA), PLAU (gene 5328)
Nature of the assay: BSK_KF3CT_uPA: BioMAP Diversity Plus: KF3CT Assay for urokinase plasminogen activator (uPA) Biomarker Activity (AID 2283075). As to conditions: primary human keratinocytes with fibroblasts; actives raise or lower the signal. The method in brief: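 Skin co-culture (keratinocytes + foreskin fibroblasts), human primary; 24 h post-dose; uPA by ELISA; gain/loss fit vs DMSO baseline.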

Read-out in assay [5]: CD40, CD40 (gene 958)
Briefly: BSK_LPS_CD40: BioMAP Diversity Plus: LPS Assay for CD40 Biomarker Activity (AID 2283076). As to conditions: primary human HUVEC with PBMC; actives raise or lower the signal. A digest of the protocol:
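In the LPS system of human endothelial cells with peripheral blood mononuclear cells, CD40 levels were read by ELISA 24 h post-treatment. Signal changes in either direction were fitted against the DMSO baseline, with parallel SRB protein staining.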

Read-out in assay [6]: E-selectin (Homo sapiens) (UniProt P16581)
Nature of the assay: BSK_LPS_Eselectin: BioMAP Diversity Plus: LPS Assay for Eselectin Biomarker Activity (AID 2283077). As to conditions: primary human HUVEC with PBMC; actives raise or lower the signal. A digest of the protocol: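 E-selectin ELISA on LPS-stimulated endothelial cell/PBMC co-cultures, read 24 h post-treatment; gains and losses fitted against DMSO. Parallel SRB staining (0.1% SRB after 10% TCA fixation, 560 nm) flags overt cytotoxicity.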

Read-out in assay [7]: Interleukin-8 (IL8), CXCL8 (gene 3576)
Nature of the assay: BSK_LPS_IL8: BioMAP Diversity Plus: LPS Assay for Interleukin-8 (IL8) Biomarker Activity (AID 2283078). As to conditions: primary human HUVEC with PBMC; actives raise or lower the signal. A digest of the protocol:
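ELISA read-out of IL-8 after 24 h chemical treatment of LPS-activated endothelial/PBMC human primary co-cultures. Changes either up or down relative to DMSO; overt cytotoxicity checked by sulforhodamine B staining in parallel wells.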

Assay [8] in a line: BSK_LPS_SRB: Viability Assessment in the BioMAP Diversity Plus: LPS Assay (AID 2283079).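 Note: total protein by sulforhodamine B absorbance as a cytotoxicity measure; measured one day after compound addition.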 The conditions noted are these: primary human HUVEC with PBMC. The method in brief: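 SRB viability endpoint: cells fixed with 10% TCA, stained with 0.1% SRB, read at 560 nm, 24 h post-dose. HUVEC/PBMC co-culture; signal change in either direction scored relative to DMSO.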
Read-out in assay [9]: Interleukin-1 alpha (IL1a), IL1A (gene 3552)
Briefly: BSK_LPS_IL1a: BioMAP Diversity Plus: LPS Assay for Interleukin-1 alpha (IL1a) Biomarker Activity (AID 2283080). The conditions noted are these: primary human HUVEC with PBMC; actives raise or lower the signal. The method in brief: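 Readout is IL-1a level by ELISA, 24 h post-dose, fitted as gain or loss relative to DMSO. System: LPS-activated human primary co-culture of vascular endothelium and peripheral blood mononuclear cells, with parallel SRB total-protein cytotoxicity.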

Read-out in assay [10]: Monocyte Chemoattractant Protein-1 (MCP1), CCL2 (gene 6347)
Briefly: BSK_LPS_MCP1: BioMAP Diversity Plus: LPS Assay for Monocyte Chemoattractant Protein-1 (MCP1) Biomarker Activity (AID 2283081).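 For AC50: secreted MCP-1 protein quantified by ELISA in culture supernatant.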 The conditions noted are these: primary human HUVEC with PBMC; actives raise or lower the signal. The method in brief:
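Secreted MCP-1 read by ELISA at 24 h post-dosing in an LPS-activated co-culture of endothelial cells with peripheral blood mononuclear cells. Fits run in both directions, DMSO as baseline; parallel SRB staining tracks overt cytotoxicity.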

Assay [11] in a line: BSK_LPS_PGE2: BioMAP Diversity Plus: LPS Assay for Prostaglandin E2 (PGE2) Biomarker Activity (AID 2283082).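 For AC50: secreted prostaglandin E2 measured by ELISA in LPS-stimulated co-culture.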 As to conditions: primary human HUVEC with PBMC; actives raise or lower the signal. A digest of the protocol:
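Compounds were added to the LPS co-culture of endothelium and PBMC, and PGE2 was measured by ELISA after 24 h. Responses in either direction were fitted with DMSO as baseline.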

Read-out in assay [12]: Tissue Factor, F3 (gene 2152)
Briefly: BSK_LPS_TissueFactor: BioMAP Diversity Plus: LPS Assay for Tissue Factor Biomarker Activity (AID 2283084). As to conditions: primary human HUVEC with PBMC; actives raise or lower the signal. A digest of the protocol: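 Compound was added to an endothelial cell/PBMC co-culture, and after 24 h tissue factor (CD142) was read by ELISA. Gain or loss of signal was fitted against a DMSO baseline, and parallel SRB staining (560 nm) tracked overt cytotoxicity.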

Read-out in assay [13]: Tumor necrosis factor (Homo sapiens) (UniProt P01375)
Nature of the assay: BSK_LPS_TNFa: BioMAP Diversity Plus: LPS Assay for Tumour Necrosis Factor alpha (TNFa) Biomarker Activity (AID 2283085).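 For AC50: TNFa protein level quantified by ELISA in the co-culture.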 The conditions noted are these: primary human HUVEC with PBMC; actives raise or lower the signal. A digest of the protocol:
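Cells (umbilical vein endothelium plus peripheral blood mononuclear cells) were dosed with chemical, incubated 24 h, then TNFa was quantified by ELISA; values derive from bidirectional fitting with DMSO as baseline.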

Read-out in assay [14]: Vascular cell adhesion molecule 1 (VCAM1), VCAM1 (gene 7412)
Nature of the assay: BSK_LPS_VCAM1: BioMAP Diversity Plus: LPS Assay for Vascular cell adhesion molecule 1 (VCAM1) Biomarker Activity (AID 2283086). The conditions noted are these: primary human HUVEC with PBMC; actives raise or lower the signal. The method in brief: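 Cells are dosed in an LPS-stimulated endothelial/mononuclear co-culture and, after 24 h, VCAM-1 is quantified by ELISA. Activity in either direction is fitted relative to the DMSO negative control.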

Read-out in assay [15]: CD38, CD38 (gene 952)
Nature of the assay: BSK_SAg_CD38: BioMAP Diversity Plus: SAg Assay for CD38 Biomarker Activity (AID 2283087). As to conditions: primary human HUVEC with PBMC; actives raise or lower the signal. The method in brief:
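CD38 quantified by ELISA (fluorescence) in a superantigen-activated endothelial cell–PBMC co-culture at 24 h post-dose. Activity fitted in both directions relative to DMSO; parallel SRB and Alamar Blue cytotoxicity read-outs.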

Read-out in assay [16]: CD40, CD40 (gene 958)
Nature of the assay: BSK_SAg_CD40: BioMAP Diversity Plus: SAg Assay for CD40 Biomarker Activity (AID 2283088). The conditions noted are these: primary human HUVEC with PBMC; actives raise or lower the signal. A digest of the protocol: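 CD40 is measured by fluorescence ELISA in an endothelial/PBMC primary human co-culture at 24 h post-dose. Fitting is bidirectional, DMSO baseline. Parallel SRB staining (560 nm) flags cytotoxicity.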

Read-out in assay [17]: CD69, CD69 (gene 969)
Nature of the assay: BSK_SAg_CD69: BioMAP Diversity Plus: SAg Assay for CD69 Biomarker Activity (AID 2283089).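 For AC50: cell surface CD69 protein quantified by ELISA with fluorescence detection.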 The conditions noted are these: primary human HUVEC with PBMC; actives raise or lower the signal. The method in brief:
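Values derive from bidirectional fitting relative to DMSO vehicle. Cells: umbilical vein endothelium plus peripheral blood mononuclear cells, treated 24 h before fluorescent ELISA for CD69.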

Read-out in assay [18]: Macrophage colony-stimulating factor (MCSF), CSF1 (gene 1435)
Briefly: BSK_LPS_MCSF: BioMAP Diversity Plus: LPS Assay for Macrophage colony-stimulating factor (MCSF) Biomarker Activity (AID 2283083). The conditions noted are these: primary human HUVEC with PBMC; actives raise or lower the signal. A digest of the protocol: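 Bidirectional fitting against DMSO was applied to M-CSF levels read by ELISA at 24 h post-dose. The system pairs human umbilical vein endothelium with peripheral blood mononuclear cells; parallel SRB staining tracked cytotoxicity.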

Read-out in assay [19]: Transforming growth factor beta 1 (TGFb1), TGFB1 (gene 7040)
Briefly: BSK_KF3CT_TGFb1: BioMAP Diversity Plus: KF3CT Assay for Transforming growth factor beta 1 (TGFb1) Biomarker Activity (AID 2283072). As to conditions: primary human keratinocytes with fibroblasts; actives raise or lower the signal. The method in brief: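 KF3CT co-culture (keratinocytes + fibroblasts), 24 h exposure → TGF-b1 ELISA → bidirectional fit, DMSO = baseline. Parallel SRB total-protein staining (0.1% SRB, 10% TCA fixation, 560 nm) for cytotoxicity.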

SMILES strings stand for the structures. Values joined by “and” are separate entries in the source; they are usually repeats but may differ in a detail not shown here. Equal values may be shown once. The source holds several records for some structures; these can differ, active in one and inactive in another. Active and inactive are the calls of the source. Rule for the calls: active = hit-call score of the fitted dose curve at least 0.9, where 1 is the maximum; inactive = score below 0.9.

Sequence of Tumor necrosis factor (Homo sapiens) (P01375 whole entry, looked up): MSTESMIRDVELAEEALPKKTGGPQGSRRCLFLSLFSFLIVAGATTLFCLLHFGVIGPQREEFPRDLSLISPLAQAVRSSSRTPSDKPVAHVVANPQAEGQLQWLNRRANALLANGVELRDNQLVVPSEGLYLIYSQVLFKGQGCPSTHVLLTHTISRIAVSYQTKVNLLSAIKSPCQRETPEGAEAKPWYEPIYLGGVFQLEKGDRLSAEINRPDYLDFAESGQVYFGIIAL
Sequence of E-selectin (Homo sapiens) (P16581 whole entry, looked up): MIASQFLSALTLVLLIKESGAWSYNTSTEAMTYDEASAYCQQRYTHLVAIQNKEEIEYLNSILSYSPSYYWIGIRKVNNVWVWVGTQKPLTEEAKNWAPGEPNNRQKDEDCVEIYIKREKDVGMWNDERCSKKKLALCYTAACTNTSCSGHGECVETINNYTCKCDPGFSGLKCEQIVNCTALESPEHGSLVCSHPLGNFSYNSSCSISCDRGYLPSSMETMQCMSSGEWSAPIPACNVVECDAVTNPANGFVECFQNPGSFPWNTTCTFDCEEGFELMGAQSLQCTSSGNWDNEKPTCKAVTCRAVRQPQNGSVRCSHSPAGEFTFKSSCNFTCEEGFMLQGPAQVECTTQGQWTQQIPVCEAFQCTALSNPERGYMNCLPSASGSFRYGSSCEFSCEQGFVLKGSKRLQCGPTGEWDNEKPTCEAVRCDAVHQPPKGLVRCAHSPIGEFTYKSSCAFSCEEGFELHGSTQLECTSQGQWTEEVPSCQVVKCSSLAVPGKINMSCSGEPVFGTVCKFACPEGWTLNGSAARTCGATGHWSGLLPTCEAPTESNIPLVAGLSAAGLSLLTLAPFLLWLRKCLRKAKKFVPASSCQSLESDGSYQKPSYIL

`C=CC(=O)OCC(F)(F)C(F)(F)C(F)(F)C(F)(F)COC(=O)C=C`: the AC50 was 25.7 µM (active) and 33.3 µM (active) in assay [1]; 10.9 µM (active) and 15.4 µM (active) in assay [2]; 30.9 µM (active) and 21.6 µM (active) in [3]; 33.8 µM (active) and 37 µM (active) in assay [4]; 12.2 µM (active) and 18.5 µM (active) in [5]; 17.3 µM (active) and 17.6 µM (active) in assay [6]. The AC50 in assay [7] was 19.2 µM (active) and 16.7 µM (active); in [8], 45.3 µM (active) and 43.4 µM (active); in assay [9], 20.2 µM (active) and 21.2 µM (active); in assay [10] it was 17.3 µM (active) and 19.4 µM (active); in assay [11], 8.08 µM (active); in [12], 36.4 µM (active) and 34.8 µM (active). Besides, the AC50 is 18.3 µM (active) and 18.1 µM (active) in assay [13]; 16.6 µM (active) and 16.4 µM (active) in [14]; 17.6 µM (active) and 20.6 µM (active) in [15]; 13.1 µM (active) and 15.1 µM (active) in assay [16]; 14.5 µM (active) and 17.3 µM (active) in [17]. For the same compound, the result in assay [11] was inactive.

For the compound `NC(=O)C(F)(F)C(F)(F)C(F)(F)C(F)(F)F`, the result in [1], in assay [2], in assay [3], in assay [4], in [5] and in [6] was inactive. In addition, the result in assay [7], in assay [8], in assay [9], in [10], in [11] and in assay [18] was inactive. The result in assay [12], in [13], in [14], in assay [15], in [16] and in assay [17] was inactive.

As to `Oc1ccc(Nc2ccccc2)cc1`, the result in assay [1], in [2], in [3], in [4], in assay [6] and in assay [7] was inactive. Further, the result in assay [8], in [9], in assay [10], in assay [18], in assay [12] and in assay [13] was inactive. Further, the AC50 in assay [19] was 20 µM (active); in assay [5], 20 µM (active); in [11], 0.668 µM (active); in assay [14] it was 20 µM (active); in assay [15], 20 µM (active); in assay [16], 8.57 µM (active). The AC50 in assay [17] was 14 µM (active).

In the case of `CCN(CC)c1ccc2c(C)cc(=O)oc2c1`, the result in assay [1], in [19], in [2], in assay [3], in [4] and in [5] was inactive. For the same compound, the outcome in [6], in [7], in assay [8], in [9], in assay [10] and in assay [12] was inactive. In addition, the result in [13], in [14], in assay [15], in [16] and in assay [17] was inactive. In assay [11], the AC50 is 6.52 µM (active).

In the case of `O[Si](c1ccccc1)(c1ccccc1)c1ccccc1`, the AC50 in [1] is 10.3 µM (active); in assay [19], 20 µM (active); in assay [3], 6.74 µM (active); in [5] it was 24.4 µM (active); in [8], 28.6 µM (active); in assay [10], 28.9 µM (active). Also, the AC50 in assay [11] is 11.6 µM (active); in [15], 32.6 µM (active); in [16], 29.6 µM (active); in assay [17], 31.7 µM (active). For the same compound, the result in assay [2], in [4], in assay [6], in [7], in assay [9] and in assay [12] was inactive. Further, the result in assay [13] and in assay [14] was inactive.

With `FC(F)(F)C(F)(F)C(F)(F)N(C(F)(F)C(F)(F)C(F)(F)F)C(F)(F)C(F)(F)C(F)(F)F`, the outcome in assay [1], in [2], in assay [3], in [4], in [5] and in [6] was inactive. For the same compound, the result in assay [7], in assay [8], in assay [9], in [10], in assay [11] and in assay [12] was inactive. Also, the result in [13], in [14], in assay [15], in assay [16] and in assay [17] was inactive.

Values taken from PubChem BioAssay (EPA / NIEHS).
